# Calls of active or inactive are those of the source.
# Assays:
# [1] = binders of probe aFSTL3 on microarray, primary screen, stem cell growth factor project, biochemical, small-molecule microarray, fluorescence 635/667 (AID 1064); conditions: higher = more signal;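 further: measures binding of the biotinylated anti-FSTL3 antibody to printed compounds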
# [2] = binders from COS7 lysate, DM2A8 probe, primary screen, torsin A project, cell lysate, small-molecule microarray, fluorescence 635/667 (AID 1065); conditions: higher = more signal, COS7 lysate expressing mutant human TOR1A
# [3] = binders of probe aFGF2 on microarray, primary screen, stem cell growth factor project, biochemical, small-molecule microarray, fluorescence 635/667 (AID 1067); conditions: higher = more signal;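 further: measures binding of biotinylated aFGF2 protein to printed compounds on slides; z-score merges feature fluorescence and signal-to-noise across triplicate slides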
# [4] = binders of probe aFGF10 on microarray, primary screen, stem cell growth factor project, biochemical, small-molecule microarray, fluorescence 635/667 (AID 1071); conditions: higher = more signal;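 further: score merges 667 nm spot intensity and signal to noise from triplicate slides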
# [5] = target: Neurogenic locus notch homolog protein 2 (Homo sapiens) (UniProt Q04721); test: Notch2 binders on small-molecule microarrays, primary screen, biochemical, small-molecule microarray, 635 nm fluorescence, stem cell growth factors (AID 1073); conditions: Notch2 binding, higher = more signal
# Neurogenic locus notch homolog protein 2 (Homo sapiens), sequence (Q04721 whole entry, looked up, canonical isoform): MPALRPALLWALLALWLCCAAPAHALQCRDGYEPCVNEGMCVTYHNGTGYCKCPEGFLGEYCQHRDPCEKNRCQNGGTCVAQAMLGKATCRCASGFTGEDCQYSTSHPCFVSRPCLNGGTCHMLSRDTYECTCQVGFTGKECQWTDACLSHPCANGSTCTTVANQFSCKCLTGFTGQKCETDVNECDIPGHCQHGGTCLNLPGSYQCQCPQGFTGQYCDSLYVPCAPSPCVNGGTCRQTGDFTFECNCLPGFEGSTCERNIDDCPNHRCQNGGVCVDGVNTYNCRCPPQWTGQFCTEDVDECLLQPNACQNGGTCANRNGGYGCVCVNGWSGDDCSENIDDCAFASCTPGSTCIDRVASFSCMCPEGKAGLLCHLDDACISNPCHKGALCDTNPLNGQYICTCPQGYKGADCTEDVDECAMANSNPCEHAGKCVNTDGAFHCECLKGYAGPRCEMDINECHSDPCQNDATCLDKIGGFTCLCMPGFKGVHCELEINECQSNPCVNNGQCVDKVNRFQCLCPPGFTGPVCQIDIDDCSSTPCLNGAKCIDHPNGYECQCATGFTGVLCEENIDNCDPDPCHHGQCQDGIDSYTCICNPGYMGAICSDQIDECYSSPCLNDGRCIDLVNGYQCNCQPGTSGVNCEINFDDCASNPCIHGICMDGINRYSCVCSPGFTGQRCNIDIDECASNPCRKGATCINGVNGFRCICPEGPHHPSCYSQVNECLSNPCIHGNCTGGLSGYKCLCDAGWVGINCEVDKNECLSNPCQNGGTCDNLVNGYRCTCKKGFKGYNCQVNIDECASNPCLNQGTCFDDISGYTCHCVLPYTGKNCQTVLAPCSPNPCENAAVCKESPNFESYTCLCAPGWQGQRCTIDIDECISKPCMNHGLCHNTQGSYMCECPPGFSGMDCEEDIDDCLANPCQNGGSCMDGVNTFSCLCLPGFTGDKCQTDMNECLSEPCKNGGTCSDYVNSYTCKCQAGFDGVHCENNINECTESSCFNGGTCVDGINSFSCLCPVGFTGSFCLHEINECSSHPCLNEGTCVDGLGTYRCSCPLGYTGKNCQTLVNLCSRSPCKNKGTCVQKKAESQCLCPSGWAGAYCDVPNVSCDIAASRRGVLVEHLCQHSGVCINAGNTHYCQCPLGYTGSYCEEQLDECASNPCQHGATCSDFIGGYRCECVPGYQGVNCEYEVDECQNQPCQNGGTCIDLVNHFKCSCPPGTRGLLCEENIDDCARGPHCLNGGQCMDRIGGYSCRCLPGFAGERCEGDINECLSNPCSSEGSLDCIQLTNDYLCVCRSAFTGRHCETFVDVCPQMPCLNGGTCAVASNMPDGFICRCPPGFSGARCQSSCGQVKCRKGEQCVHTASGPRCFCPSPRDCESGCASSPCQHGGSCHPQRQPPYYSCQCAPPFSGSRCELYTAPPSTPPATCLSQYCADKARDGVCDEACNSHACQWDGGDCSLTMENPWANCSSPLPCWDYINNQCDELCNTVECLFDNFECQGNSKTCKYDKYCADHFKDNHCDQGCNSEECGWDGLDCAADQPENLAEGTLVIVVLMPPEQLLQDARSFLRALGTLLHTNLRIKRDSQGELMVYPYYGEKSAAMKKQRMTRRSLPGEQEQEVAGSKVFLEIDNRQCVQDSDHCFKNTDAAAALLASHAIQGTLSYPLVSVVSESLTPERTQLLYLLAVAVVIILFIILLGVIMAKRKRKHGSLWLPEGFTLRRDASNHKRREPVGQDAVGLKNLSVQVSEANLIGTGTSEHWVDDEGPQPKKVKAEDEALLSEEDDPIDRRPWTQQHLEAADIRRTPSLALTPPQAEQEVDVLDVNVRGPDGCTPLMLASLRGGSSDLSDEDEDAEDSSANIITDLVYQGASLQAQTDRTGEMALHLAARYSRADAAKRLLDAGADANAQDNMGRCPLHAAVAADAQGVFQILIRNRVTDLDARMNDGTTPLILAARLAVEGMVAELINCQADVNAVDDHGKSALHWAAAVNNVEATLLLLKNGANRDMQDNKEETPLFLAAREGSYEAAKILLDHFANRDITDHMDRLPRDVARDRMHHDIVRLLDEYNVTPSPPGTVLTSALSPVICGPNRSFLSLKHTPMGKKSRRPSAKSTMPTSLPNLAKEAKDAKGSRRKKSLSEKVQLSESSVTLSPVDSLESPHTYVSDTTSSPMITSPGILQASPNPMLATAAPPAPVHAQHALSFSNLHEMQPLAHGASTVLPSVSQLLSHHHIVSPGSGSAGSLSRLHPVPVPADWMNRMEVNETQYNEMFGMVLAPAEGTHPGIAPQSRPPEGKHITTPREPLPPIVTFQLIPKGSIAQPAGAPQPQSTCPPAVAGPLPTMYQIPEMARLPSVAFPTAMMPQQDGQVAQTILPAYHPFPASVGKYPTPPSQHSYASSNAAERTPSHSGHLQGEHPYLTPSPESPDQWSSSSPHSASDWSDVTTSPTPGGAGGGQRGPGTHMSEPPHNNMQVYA
# [6] = target: Pro-neuregulin-1, membrane-bound isoform (Homo sapiens) (UniProt Q02297); test: NRG1 binders on small-molecule microarrays, primary screen, psychiatric disease protein project, biochemical, small-molecule microarray, fluorescence 635/667 (AID 1075); conditions: NRG1 binding, 635 nm fluorescence, higher = more signal;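 further: score combines 667 nm spot fluorescence with signal to noise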
# [7] = tested on: Neuregulin-1 EGF-like domain; test: binders of neuregulin-1 EGF-like domain, primary screen, biochemical, small-molecule microarray, 635 nm fluorescence (AID 1081); conditions: small-molecule microarray binding, higher = more signal;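 further: binding of the protein to compounds printed on small-molecule microarray slides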
# [8] = FRG1 promoter luciferase signal modulators, primary screen, FRG1 inhibition for FSHD, cell-based, C2C12 myotubes, firefly/Renilla luciferase, luminescence (AID 1084); conditions: higher = more signal, called active from +8 up or from −8 down
# [9] = binders of probe aFST on microarray, primary screen, stem cell growth factor project, biochemical, small-molecule microarray, fluorescence 635/667 (AID 1086); conditions: higher = more signal;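 further: score merges 667 nm fluorescence with signal-to-noise of each printed compound spot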
# [10] = binders of probe aHhip on microarray, primary screen, stem cell growth factor project, biochemical, small-molecule microarray, fluorescence 635/667 (AID 1087); conditions: higher = more signal;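 further: score merges spot fluorescence at 667nm with spot signal to noise ratio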
# [11] = tested on: PRMT1 (protein arginine N-methyltransferase 1); test: PRMT1 binders on small-molecule microarrays, primary screen, biochemical, small-molecule microarray, 635 nm fluorescence (AID 1088); conditions: small-molecule microarray binding, higher = more signal;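 further: binding of Prmt1 protein to compounds spotted on small-molecule microarray slides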
# [12] = yeast growth modulation, basal conditions, primary screen, YJM789 clinical isolate, OD600, 24 h (AID 1089);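 further: growth of clinical yeast isolate S. cerevisiae YJM 789 seeded 1000 cells per well; test concentration not given here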; conditions: S. cerevisiae YJM789 growth, higher = more signal, called active from +8 up or from −8 down
# [13] = fission yeast growth modulation, primary screen, strain 972, OD600, 24 h, no modulator (AID 1090);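 further: basal condition with compound alone and no growth modifier present; test concentration not given here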; conditions: S. pombe 972 growth, higher = more signal, called active from +8 up or from −8 down
# [14] = S. cerevisiae growth modulation with rapamycin, primary screen, strain BY4716, OD600, 96 h (AID 1091); conditions: higher = more signal, called active from +8 up or from −8 down; further: test concentration not given here
# [15] = target: Torsin-1A-interacting protein 2 (Homo sapiens) (UniProt Q8NFQ8); test: LULL1 binders on small-molecule microarray, primary screen, cell lysate, human LULL1 lysate, 635/667 nm fluorescence (AID 1092); conditions: hLULL1 lysate binding, 635 nm fluorescence, higher = more signal;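 further: probe is lysate of COS7 cells overexpressing human LULL1; score merges per-feature 667 nm fluorescence with signal-to-noise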
# [16] = E. coli growth modulation, two-sided OD650, primary screen, E. coli filamentation project, strain DRC41, 24 h (AID 1093); conditions: OD650, 24 h, higher = more signal, called active from +8 up or from −8 down;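 further: MC1000 strain lacking acrAB efflux and sulA so SOS filamentation is blocked; test concentration not given here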
# [17] = small-molecule microarray binders of probe aLefty2, primary screen, biochemical, biotinylated probe, 635/667 nm fluorescence (AID 1094); conditions: higher = more signal;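 further: score merges spot fluorescence near 667 nm with spot signal-to-noise ratio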
# [18] = tested on: Noggin (protein binding on small-molecule microarray); test: Noggin binders on small-molecule microarray, primary screen, biochemical, 635/667 nm fluorescence (AID 1095); conditions: 635 nm fluorescence, higher = more signal;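 further: score merges 667 nm feature fluorescence with signal to noise over triplicate slides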
# [19] = target: Neurogenic locus notch homolog protein 3 (Homo sapiens) (UniProt Q9UM47); test: NOTCH3 binders on small-molecule microarray, primary screen, biochemical, 635/667 nm fluorescence (AID 1096); conditions: NOTCH3 binding, 635 nm fluorescence, higher = more signal
# Neurogenic locus notch homolog protein 3 (Homo sapiens), sequence (Q9UM47 whole entry, looked up): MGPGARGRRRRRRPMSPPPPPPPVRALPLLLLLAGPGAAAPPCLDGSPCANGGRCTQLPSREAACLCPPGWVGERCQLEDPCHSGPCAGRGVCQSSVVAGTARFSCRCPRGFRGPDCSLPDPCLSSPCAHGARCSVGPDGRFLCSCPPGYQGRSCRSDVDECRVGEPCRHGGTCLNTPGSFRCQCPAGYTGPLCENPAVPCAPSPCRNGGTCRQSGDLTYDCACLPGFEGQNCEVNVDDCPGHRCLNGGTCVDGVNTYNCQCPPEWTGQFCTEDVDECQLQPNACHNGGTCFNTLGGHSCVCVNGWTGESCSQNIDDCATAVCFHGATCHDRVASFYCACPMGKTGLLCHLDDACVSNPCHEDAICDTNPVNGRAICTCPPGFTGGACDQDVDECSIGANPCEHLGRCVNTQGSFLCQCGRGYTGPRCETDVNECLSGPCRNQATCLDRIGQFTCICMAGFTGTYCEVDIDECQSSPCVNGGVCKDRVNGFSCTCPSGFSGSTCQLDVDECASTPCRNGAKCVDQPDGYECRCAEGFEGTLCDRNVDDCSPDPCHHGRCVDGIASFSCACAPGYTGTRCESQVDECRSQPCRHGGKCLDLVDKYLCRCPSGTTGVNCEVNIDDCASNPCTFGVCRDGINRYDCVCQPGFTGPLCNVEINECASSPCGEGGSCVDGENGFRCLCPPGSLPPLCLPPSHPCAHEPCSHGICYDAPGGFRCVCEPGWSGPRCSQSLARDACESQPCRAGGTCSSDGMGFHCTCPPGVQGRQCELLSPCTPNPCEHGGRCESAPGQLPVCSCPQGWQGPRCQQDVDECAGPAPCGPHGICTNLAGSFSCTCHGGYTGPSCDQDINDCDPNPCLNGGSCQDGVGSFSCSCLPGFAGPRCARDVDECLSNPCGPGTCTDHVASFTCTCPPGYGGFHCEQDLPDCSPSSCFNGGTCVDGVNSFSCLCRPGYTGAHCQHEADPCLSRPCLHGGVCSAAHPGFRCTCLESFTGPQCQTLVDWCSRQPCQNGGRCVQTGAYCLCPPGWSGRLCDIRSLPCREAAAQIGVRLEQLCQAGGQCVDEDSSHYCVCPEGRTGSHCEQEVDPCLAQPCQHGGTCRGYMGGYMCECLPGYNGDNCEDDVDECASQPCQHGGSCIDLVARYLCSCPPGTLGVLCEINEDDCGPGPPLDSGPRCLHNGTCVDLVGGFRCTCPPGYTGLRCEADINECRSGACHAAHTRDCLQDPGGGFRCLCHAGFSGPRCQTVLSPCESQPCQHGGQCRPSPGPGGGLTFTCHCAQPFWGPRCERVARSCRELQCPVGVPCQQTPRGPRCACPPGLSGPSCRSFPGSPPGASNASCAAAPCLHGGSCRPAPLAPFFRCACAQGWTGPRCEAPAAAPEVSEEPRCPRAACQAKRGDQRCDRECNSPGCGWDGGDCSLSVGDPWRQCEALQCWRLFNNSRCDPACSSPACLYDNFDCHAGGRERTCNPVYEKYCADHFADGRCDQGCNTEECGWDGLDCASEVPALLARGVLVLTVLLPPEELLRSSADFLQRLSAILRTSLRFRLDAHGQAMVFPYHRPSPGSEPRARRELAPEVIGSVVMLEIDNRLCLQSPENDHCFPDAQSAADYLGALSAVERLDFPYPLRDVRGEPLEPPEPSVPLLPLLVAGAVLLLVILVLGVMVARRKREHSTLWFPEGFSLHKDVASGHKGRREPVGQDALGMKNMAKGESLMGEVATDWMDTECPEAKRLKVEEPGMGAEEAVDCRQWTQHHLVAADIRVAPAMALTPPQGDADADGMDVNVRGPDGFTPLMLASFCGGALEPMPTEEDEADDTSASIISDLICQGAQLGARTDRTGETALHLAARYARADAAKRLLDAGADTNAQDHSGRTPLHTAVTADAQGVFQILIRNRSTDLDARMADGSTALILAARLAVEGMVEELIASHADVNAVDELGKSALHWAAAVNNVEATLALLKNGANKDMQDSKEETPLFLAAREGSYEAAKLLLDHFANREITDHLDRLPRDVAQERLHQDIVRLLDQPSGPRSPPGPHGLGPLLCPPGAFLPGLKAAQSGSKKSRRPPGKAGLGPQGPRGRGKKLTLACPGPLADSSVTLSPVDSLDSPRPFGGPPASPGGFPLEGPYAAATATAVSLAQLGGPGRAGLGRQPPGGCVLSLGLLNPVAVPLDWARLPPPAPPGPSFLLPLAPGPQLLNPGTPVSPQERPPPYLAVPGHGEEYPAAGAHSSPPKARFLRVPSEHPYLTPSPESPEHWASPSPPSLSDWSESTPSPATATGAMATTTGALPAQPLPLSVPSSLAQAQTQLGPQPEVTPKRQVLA
# [20] = small-molecule microarray binders of probe aEGFR, primary screen, biochemical, biotinylated probe, 635/667 nm fluorescence (AID 1097); conditions: higher = more signal;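 further: probe is a biotinylated anti-EGFR antibody binding compounds printed on slides; score combines fluorescence near 667 nm and signal to noise of each spot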
SMILES,composite z-score [1],composite z-score [2],composite z-score [3],composite z-score [4],composite z-score [5],composite z-score [6],composite z-score [7],z-score [8],composite z-score [9],composite z-score [10],composite z-score [11],z-score [12],z-score [13],z-score [14],composite z-score [15],z-score [16],composite z-score [17],composite z-score [18],composite z-score [19],composite z-score [20]
CC(C)(C)OC(=O)CC[C@]12N=C(c3ccc(OCCCO)cc3)O[C@H]1c1ccccc1N(Cc1ccccc1)C2=O,0.555,0.178,0.0436,0.329,0.0567,0.457,1.13,-1.7 (inactive),0.259,-0.187,1.54,0.429 (inactive),-1.1 (inactive),5.79 (inactive),2.72,0.911 (inactive),0.12,0.938,0.967,-0.128
CCOC(=O)C[C@H]1[C@H](OC(=O)c2ccccc2-c2ccccc2)[C@@H](NC(=O)c2ccccc2)c2cc(OCCCO)ccc2N1C(=O)c1ccccc1,-0.304,0.0919,-0.0885,0.585,0.494,0.127,0.0357,0.0899 (inactive),0.0801,0.0274,0.0302,-0.0764 (inactive),0.587 (inactive),1.58 (inactive),1.22,-1.11 (inactive),-0.214,0.169,0.243,-0.0726
COC(=O)[C@@]1(Cc2ccccc2CN=[N+]=[N-])N=C(c2ccc(OCCCO)cc2)O[C@H]1c1ccccc1,1.4,-0.0284,0.118,-0.774,-0.0293,0.532,1.2,-2.17 (inactive),0.187,-0.451,1.45,0.682 (inactive),-2.11 (inactive),35.9 (active),1.94,0.77 (inactive),0.547,0.151,0.107,0.0209
CC(=O)NCCCC[C@@H]1NC(=O)[C@H]2C[C@@H](C(=O)NCCCCCNC(=O)CS)[C@@H](c3cccc(OCCO)c3)N2C1=O,-0.0107,0.487,-0.133,-0.379,-0.544,-0.352,1.03,0.824 (inactive),-0.203,-0.0074,0.896,0.778 (inactive),0.0625 (inactive),0.0709 (inactive),3.18,-0.418 (inactive),-0.184,0.52,0.059,-0.104
CCOC(=O)C1=C[C@@H](c2ccccc2)N(S(=O)(=O)c2ccc(C)cc2)[C@H]1c1ccccc1,0.119,-0.137,-0.0659,0.21,0.917,0.442,0.296,-0.401 (inactive),0.171,-0.0994,0.712,-1.27 (inactive),0.517 (inactive),0.958 (inactive),0.91,0.6 (inactive),-0.0113,0.0762,0.552,-0.112
O=C1C2C=CC(C(O)c3cc(C(F)(F)F)cc(C(F)(F)F)c3)N(Nc3ccccc3F)C2C(=O)N1c1ccccc1 (stereo not given),0.835,0.554,-0.0049,0.233,0.909,1.85,1.16,0.285 (inactive),0.967,-0.202,1.11,0.503 (inactive),0.854 (inactive),6.9 (inactive),3.19,-1.99 (inactive),0.0655,-0.989,1.07,0.0061
COc1ccc([Si](C)(C)[C@H]2[C@H](CCO)O[C@@]3(C(=O)N(Cc4ccccc4)c4ccc(N5C(=O)c6ccccc6Oc6ccccc65)cc43)[C@@H]2C)cc1,0.342,-0.393,-0.0591,0.606,-0.0653,0.777,0.79,-1.55 (inactive),-0.0173,-0.169,1.12,-0.234 (inactive),0.723 (inactive),4.27 (inactive),1.94,1.25 (inactive),-0.114,-0.355,0.427,-0.174
CCOC(=O)C[C@H]1[C@H](OC(=O)c2ccc(-c3ccccc3)cc2)[C@@H](NC(=O)Cc2ccc(OC)cc2)c2cc(OCCCO)ccc2N1C(=O)Cc1ccc(OC)cc1,-0.278,-0.236,-0.101,0.102,0.216,0.243,-0.29,-0.362 (inactive),0.3,-0.154,0.287,1.09 (inactive),-0.231 (inactive),1.63 (inactive),1.55,1.3 (inactive),-0.0769,-0.542,-0.0636,-0.094
CC(C)C(=C=CC[C@@H](O)c1cccc(OCCO)c1)C[C@@H](O)c1ccccn1,-0.437,-0.0934,-0.147,0.815,-0.553,-0.253,0.125,1.35 (inactive),-0.0246,-0.137,0.504,-0.282 (inactive),-0.361 (inactive),-0.419 (inactive),1.26,0.379 (inactive),-0.283,0.38,0.603,-0.161
Cc1ccc(C(C)CC(O)C2C=CC3C(=O)N(c4ccccc4)C(=O)C3N2Nc2ccc(C#N)cc2)o1 (stereo not given),0.0794,-0.28,0.0489,0.954,1.7,1.88,1.08,-0.629 (inactive),0.998,-0.283,1.55,-26 (active),-16.8 (active),-3.16 (inactive),3.46,-0.0931 (inactive),0.188,0.383,1.13,0.122

# Reference: PubChem BioAssay
